The results in this text go back to PubChem BioAssay AID720519 (National Center for Advancing Translational Sciences (NCATS), 2013).

Inconclusive results are not listed. A call without a number means that no potency is given here. Calls of active or inactive are those of the source. The call rests on the fitted dose curve; in most records, active means well fitted activation curve with a large enough effect; inconclusive means small, poorly fitted or top-dose-only effect; inactive means flat fitted curve, though single readings scatter.
Potency means the concentration at half of the fitted maximal effect.

The test in a line: qHTS for Inhibitors of Cell Surface uPA Generation: Confirmatory Assay for Cherry-picked Compounds. Conditions: cell surface uPA activity generation, qHTS confirmation; series mostly up to 115 µM. An outline of the steps:
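RAW 264.7 cells at 4000/well, incubated overnight, then treated with compounds. After 24 h at 37 C, viability was read by ATPlite luminescence. An increase in signal indicates blocked uPA-dependent LF entry.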
Turning to `CCN(c1ccccc1)S(=O)(=O)c1ccc(NC(=O)c2ccco2)cc1`, the Potency entry is “inactive”. As for `COc1ccc(C(=O)NCCOC(C)C)cc1OC1CCN(C(C)=O)CC1`, the entry is “inactive”. To `Cc1ccccc1NC(=O)N1CCN(c2ncccn2)CC1` belongs “inactive”.

Consider `CN(CCC#N)C(=S)Nc1ccc(Oc2ccccc2)cc1`, for which the Potency entry is “inactive”.

As to `COC(=O)c1cc(CNC(=O)c2ccc(N3CCCC3)c([N+](=O)[O-])c2)ccc1OC`, the Potency entry is “inactive”. With `N#Cc1cccc(NC(=O)Cn2cnc(S(=O)(=O)N3CCOCC3)c2)c1`, the Potency result is “inactive”. As for `CN(C(=O)CCn1c(=S)oc2ccccc21)c1ccc(F)cc1`, the entry is “inactive”; as for `CCC1(C)NC(=O)N(CC(=O)Nc2sc3c(c2C(N)=O)CCC3)C1=O` (stereo not drawn), “inactive”. As for `O=C(c1cc(COc2c(F)cccc2F)on1)N1CCc2ccccc2C1`, the entry is “inactive”. Turning to `Cc1ccc2oc(C(=O)N(Cc3ccc(N(C)C)cc3)C3CCS(=O)(=O)C3)c(C)c2c1` (stereo not drawn), the Potency entry is “inactive”.

In the case of `CCOC(=O)C1CCN(S(=O)(=O)c2c[nH]c(=O)[nH]c2=O)CC1`, the Potency entry is “inactive”. As for `CCS(=O)(=O)N1CCC(C(=O)NCc2ccc(OC)cc2OC)CC1`, the entry is “inactive”; as for `CCCCN(CC)CCNC(=O)c1cc2cc3ccc(Cl)cc3nc2o1`, “inactive”; as for `O=C(Nc1ccc2c(c1)CCC2)Nc1ccc2c(c1)OCO2`, “inactive”. As for `COc1ccc(C2NC(=O)CCC2[N+](=O)[O-])c(OC)c1OC` (stereo not drawn), the entry is “inactive”; as for `O=C(CCCOc1ccc(Cl)cc1Cl)NCc1ccncc1`, “inactive”. To `COCCN(C(=O)CSc1nnc(-c2ccncc2)n1C)c1c(N)n(CC(C)C)c(=O)[nH]c1=O` belongs “inactive”. On to `CN(C)c1cccc(C(=O)N(C)C2CCCN(Cc3ccccc3F)C2)c1` (stereo not drawn), for which the Potency is 20.7 µM (active).

Turning to `COc1cc(CNCc2ccc3c(c2)OCO3)c([N+](=O)[O-])cc1OC`, the Potency result is “inactive”.

For `CCOc1ccc(C2(C)CC(=O)N(C)C2=O)cc1` (stereo not drawn), the Potency result was “inactive”. As for `CCN(CC)S(=O)(=O)c1ccc(C(=O)Nc2cccc(C)c2)cc1`, the entry is “inactive”; as for `O=C(CCc1ccccc1)NNC(=O)c1cccc(F)c1`, “inactive”; as for `CC1CCCN(C(=O)c2ccc(-c3ccccc3Cl)o2)C1` (stereo not drawn), “inactive”. To `CC(C)(C)OC(=O)N(Cc1ccccc1)Cc1ccccc1OCc1cccc(NC(=O)C2CC2)c1` belongs “inactive”; to `O=C(C[C@@H]1C/C=C\C[C@H](Cc2ccc(F)cc2)C(=O)OC[C@H]2CCCN2C1=O)N[C@H](CO)Cc1ccccc1`, “inactive”. On to `O=C(COC(=O)c1ccc2ncsc2c1)NCc1cccc(Cl)c1`, for which the Potency result is “inactive”. As for `CC(=O)Nc1nc2ccccc2[nH]1`, the entry is “inactive”. To `CCOC(=O)CN1C(=O)N[C@@H](c2ccco2)C(C(=O)OC)=C1C` belongs “inactive”; to `O=[N+]([O-])c1ccccc1C=NNC(=S)NN=Cc1ccccc1[N+](=O)[O-]`, “inactive”; to `c1csc(CN2CCOCC2)c1`, “inactive”. To `Cc1cc(N2C(=O)C(O)=C(C(=O)c3ccco3)C2c2ccc(Cl)cc2)no1` (stereo not drawn) belongs “inactive”; to `Nc1ccc(S(=O)(=O)c2ccccc2)nc1`, “inactive”; to `COc1cc(CN2CCN(S(=O)(=O)c3ccccc3)CC2)cc(OC)c1OC`, “inactive”. Turning to `CC(=O)c1ccc(OCCCCOc2ccc(C(C)=O)cc2)cc1`, the Potency entry was “inactive”. Consider `C[C@@H](C(=O)Nc1ccc2ccccc2c1)[C@@H]1C[C@@]1(C)[C@@H](NC(=O)c1cccnc1)c1ccccc1`, for which the Potency result was “inactive”. For the molecule `Cc1ccc(C)c(-c2ccc(=O)n(Cc3c(F)cccc3Cl)n2)c1`, the Potency result is “inactive”.

For the molecule `CC(C)(C)C(=O)NCCc1nc2ccccc2n1CC(=O)c1ccc(Cl)cc1`, the Potency entry was “inactive”. With `CCc1ccccc1N(CC(=O)N1CCCC1)S(C)(=O)=O`, the Potency entry was “inactive”.
